# Assay results from PubChem BioAssay.
# Records with an inconclusive call do not appear. Active and inactive are the calls of the source. Unless noted, how the calls were made is not given here.
# How the values were obtained:
# [1] = system: Neuropilin-2 / VEGF-C interaction (human); experiment: small molecules blocking Neuropilin-2/VEGF-C interaction – biochemical, microplate binding format, z-score (AID 743281); conditions: microplate NRP2/VEGF-C binding assay; stronger effect = lower value
# [2] = compounds altering HSF1 focus formation in cells – imaging, Selleck Cancer Library (AID 1347162; in the data active means plate-normalised HSF1 focus index below about 0.46); conditions: human cells, HSF1 nuclear foci imaging, at 10 µM; SSMD: measured here: HSF1 foci SSMD mean; cell count: measured here: cell number; plate-normalised HSF1 focus index: stronger effect = lower value
# [3] = compounds altering viability of human ES cells (AID 493140); conditions: human embryonic stem cell survival screen; stronger effect = higher value;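 further: cells exposed to compounds for four days before counting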
# [4] = viability loss in pontine glioma line – cell-based, JHH-DIPG-1, MIPE4.0, CellTiter-Glo, qHTS, dose response (AID 1347062; cut-off not given, nearly all actives have AC50 up to about 27 µM;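 on AC50: cells exposed to compound for two days before readout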); conditions: JHH-DIPG-1 viability, CellTiter-Glo ATP luminescence
# [5] = viability loss in pontine glioma line – cell-based, SU-DIPG-XXV, MIPE5.0, CellTiter-Glo, qHTS, dose response (AID 1347065; cut-off not given, nearly all actives have AC50 up to about 26 µM;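 further: cells exposed to compound for 48 hours before ATP readout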); conditions: CellTiter-Glo ATP luminescence
# [6] = growth inhibition of DIPG cells – cell-based, MIPE4.0 library, CellTiter-Glo luminescence, qHTS (AID 1347066; cut-off not given, nearly all actives have AC50 up to about 30 µM;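 further: cells exposed to compound for 48 hours before readout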); conditions: SU-DIPG-VI viability, CellTiter-Glo ATP luminescence
# [7] = target: NAD(+) hydrolase SARM1 (Homo sapiens) (UniProt Q6SZW1); experiment: blocking NAD cleavage by SARM1 SAM-TIR – cell lysate, NAD-Glo luminescence (AID 1508614;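 active means compound whose remaining NAD level is above about 45 nM, limit read from the data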); conditions: SAM-TIR HEK293T lysate NADase, at 1 µM, stronger effect = higher value
# F380Y/beta4 = experiment: BK channel mutant inhibitors and activators – cell-based, U2OS BacMam, thallium flux, beta subunits, selectivity assay, profiling panel (AID 1259406;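 active means thallium flux through the channel raised or lowered by more than 3 SD from vehicle-only wells, actives on both sides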;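 further: initial slope of Thallos dye fluorescence rise after thallium is added; log ratio against the mean of 0.3% DMSO vehicle wells on the same plate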); conditions: U2OS BacMam BK variants, at 30 µM
# R275C/beta4 = experiment: as above; conditions: U2OS BacMam BK variants, at 30 µM
# R275C/Slo1WT/beta2 = experiment: as above; conditions: U2OS BacMam BK variants, at 30 µM
# [8] = blockers of polyQ-driven CASP3 activation – cell-based (AID 1583); conditions: polyglutamine-induced caspase-3 activation, cell assay; stronger effect = higher value;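 tested at 10 µM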
# [9] = yeast 75Q aggregation reduction – 75Q-TubU reporter (AID 1593); conditions: Yeast 75Q polyglutamine aggregation reporter
# [10] = blockers of cytochrome c efflux from mitochondria – biochemical, purified mitochondria (AID 1603); conditions: stronger effect = lower value;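 further: mouse liver mitochondria challenged with calcium chloride; signal normalized to the plate average as 100%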
# [11] = polyglutamine aggregate formation blockers (AID 1604); conditions: polyglutamine-induced protein aggregation inhibition assay; stronger effect = higher value; tested at 2.5 µM
# [12] = glutamate transport activators, MN-1 cells, MN-1 cell line (AID 1612); conditions: MN-1 motor neuron cells, stronger effect = higher value;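 further: tested at 1 µM final; 0% = mean of DMSO vehicle wells on each plate; positive means more glutamate uptake than control and negative means less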
# [13] = 75Q-TubH aggregate inhibition, S. cerevisiae, yeast (AID 1616); conditions: S. cerevisiae 75Q-TubH polyglutamine aggregation suppression; stronger effect = higher value
# [14] = compounds altering circadian rhythm period length – cell-based, LOPAC library, luminescence reporter (AID 2774); conditions: circadian reporter cells, at 7 µM, actives lie on both sides;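 further: values are relative to mean of DMSO wells on each plate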
# [15] = system: Hepatitis C virus NS3 helicase; experiment: blockers of NS3h binding to ssDNA – biochemical, fluorescence polarization, LOPAC1280 library, primary screen (AID 687035; in the data active means inhibition above about 37%); conditions: Purified HCV NS3 helicase, Cy5-dT15 ssDNA binding fluorescence polarization; stronger effect = higher value; concentration not given here
# [16] = compounds altering Cy5-DNA-NS3h complex signal – biochemical, LOPAC1280, artefact control for HCV NS3 helicase inhibitor project (AID 687037); conditions: Cy5-DNA-NS3h complex fluorescence interference counterscreen
# [17] = blockers of cellular phospholipid synthesis – cell-based, LOPAC library, screen 4, primary screen (AID 1347384); conditions: animal cells, phospholipid biosynthesis inhibition screen; at 10 µM
# NAD(+) hydrolase SARM1 (Homo sapiens), sequence (Q6SZW1 whole entry, looked up): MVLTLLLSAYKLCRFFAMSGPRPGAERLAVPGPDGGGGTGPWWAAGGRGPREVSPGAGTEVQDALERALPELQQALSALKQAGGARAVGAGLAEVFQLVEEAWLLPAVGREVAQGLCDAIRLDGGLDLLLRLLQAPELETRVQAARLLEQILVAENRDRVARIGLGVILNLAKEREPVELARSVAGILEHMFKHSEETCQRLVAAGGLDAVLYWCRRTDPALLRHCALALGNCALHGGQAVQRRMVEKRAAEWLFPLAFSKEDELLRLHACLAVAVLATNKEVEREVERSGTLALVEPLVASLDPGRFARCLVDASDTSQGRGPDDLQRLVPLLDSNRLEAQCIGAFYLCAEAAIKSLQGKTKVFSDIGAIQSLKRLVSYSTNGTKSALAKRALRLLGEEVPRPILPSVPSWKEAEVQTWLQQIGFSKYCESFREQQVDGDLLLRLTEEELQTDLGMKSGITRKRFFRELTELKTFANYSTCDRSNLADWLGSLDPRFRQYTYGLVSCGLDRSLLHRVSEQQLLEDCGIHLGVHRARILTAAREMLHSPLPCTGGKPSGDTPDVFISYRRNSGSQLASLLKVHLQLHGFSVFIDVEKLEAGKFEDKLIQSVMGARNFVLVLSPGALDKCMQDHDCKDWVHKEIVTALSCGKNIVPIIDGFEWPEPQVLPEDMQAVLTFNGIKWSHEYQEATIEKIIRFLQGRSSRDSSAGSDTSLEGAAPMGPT
structure (smiles),measurement,setting,value
O=C(O[C@@H]1Cc2c(O)cc(O)cc2O[C@@H]1c1cc(O)c(O)c(O)c1)c1cc(O)c(O)c(O)c1,z-score,[1],2.31 (inactive)
same,SSMD,[2],0.931
same,cell count,[2],6910
same,plate-normalised HSF1 focus index,[2],1.03 (inactive)
C[C@H](CCC(=O)O)[C@H]1CC[C@H]2[C@@H]3[C@@H](O)C[C@@H]4C[C@H](O)CC[C@]4(C)[C@H]3CC[C@]12C,survival,[3],4.92 (inactive)
same,AC50,[4],20.9 µM (active)
same,outcome,[5],inactive
same,outcome,[6],inactive
same,remaining NAD,[7],10 nM (inactive)
same,log fold change Tl+ flux,F380Y/beta4,0.0547 (inactive)
same,log fold change Tl+ flux,R275C/beta4,-0.0188 (inactive)
same,log fold change Tl+ flux,R275C/Slo1WT/beta2,-0.0131 (inactive)
CC(CCc1ccccc1)NCC(O)c1ccc(O)c(C(N)=O)c1 (stereo unspecified),inhibition,[8],1.38%
same,score,[9],1.61
same,cytochrome c release ratio,[10],0.72
same,inhibition of aggregation,[11],83.1%
same,glutamate uptake change,[12],-2.28%
same,aggregation suppression score,[13],1.14
same,period change,[14],-0.45 h (inactive)
same,survival,[3],19.1 (inactive)
same,inhibition,[15],-4% (inactive)
same,fluorescence ratio (interference),[16],1 (inactive)
same,outcome,[17],inactive
same,remaining NAD,[7],10 nM (inactive)
same,log fold change Tl+ flux,F380Y/beta4,0.0997 (inactive)
same,log fold change Tl+ flux,R275C/beta4,0.0314 (inactive)
same,log fold change Tl+ flux,R275C/Slo1WT/beta2,-0.0367 (inactive)
CN1CCN(CC/C=C2/c3ccccc3Sc3ccc(S(=O)(=O)N(C)C)cc32)CC1,period change,[14],0.09 h (inactive)
same,remaining NAD,[7],10 nM (inactive)
C[C@]12CC[C@@H]3c4ccc(O)cc4CC[C@H]3[C@@H]1CC[C@@H]2O,period change,[14],0.19 h (inactive)
same,survival,[3],11.2 (inactive)
same,inhibition,[15],-3% (inactive)
same,fluorescence ratio (interference),[16],1 (inactive)
same,outcome,[5],inactive
same,outcome,[6],inactive
same,SSMD,[2],2.53
same,cell count,[2],7010
same,plate-normalised HSF1 focus index,[2],1.15 (inactive)
same,outcome,[17],inactive
same,remaining NAD,[7],10 nM (inactive)
Cc1ccc(N(CC2=NCCN2)c2cccc(O)c2)cc1,inhibition,[8],0.92%
same,score,[9],1.23
same,cytochrome c release ratio,[10],0.77
same,inhibition of aggregation,[11],56.3%
same,glutamate uptake change,[12],-12.3%
same,aggregation suppression score,[13],1.42
same,period change,[14],-0.015 h (inactive)
same,survival,[3],15.2 (inactive)
same,inhibition,[15],-6% (inactive)
same,fluorescence ratio (interference),[16],0.9 (inactive)
same,outcome,[4],inactive
same,outcome,[5],inactive
same,outcome,[6],inactive
same,outcome,[17],inactive
same,remaining NAD,[7],10 nM (inactive)
CN(C)CCC(c1ccc(Cl)cc1)c1ccccn1 (stereo unspecified),inhibition,[8],-45.4%
same,score,[9],1.36
same,cytochrome c release ratio,[10],0.61
same,inhibition of aggregation,[11],-12.5%
same,glutamate uptake change,[12],-7.91%
same,aggregation suppression score,[13],1.27
same,period change,[14],-0.5 h (inactive)
same,survival,[3],24.1 (inactive)
same,inhibition,[15],-6% (inactive)
same,fluorescence ratio (interference),[16],0.9 (inactive)
same,z-score,[1],0.208 (inactive)
same,outcome,[17],inactive
same,remaining NAD,[7],10 nM (inactive)
same,log fold change Tl+ flux,F380Y/beta4,0.0511 (inactive)
same,log fold change Tl+ flux,R275C/beta4,0.0326 (inactive)
same,log fold change Tl+ flux,R275C/Slo1WT/beta2,0.0403 (inactive)
